Measurements as given in the supplement of paper PMC13380429.

Tested on: Vero E6 infected with SARS-CoV-2
Assay: inhibition of SARS-CoV-2 cytopathic effect; higher = more antiviral protection, active = above 15
Conditions: 48 h

Measured: inhibition of SARS-CoV-2 cytopathic effect

CC(=O)[C@@]1(O)CC[C@H]2[C@@H]3C=C(Cl)C4=CC(=O)[C@@H]5C[C@@H]5[C@]4(C)[C@H]3CC[C@@]21C
inactive: 1 nM -4.45% | 8.33 nM -5.77% | 100 nM -6.29% | 833.33 nM -6.05% | 10000 nM -4.41%

Cn1c2cc([S+](C)[O-])sc2c2cnn(Cc3cccc(N)c3)c(=O)c21 (stereo not given)
inactive: 1 nM -0.28% | 8.33 nM -0.88% | 100 nM 5.04% | 833.33 nM 3.73% | 10000 nM 4.31%

COc1c(C)cnc(Cn2cc(C#CCC(C)(C)O)c3c(Cl)nc(N)nc32)c1C
inactive: 1 nM 2.11% | 8.33 nM 1.52% | 100 nM -1.98% | 833.33 nM 0.61% | 10000 nM -7.6%

COc1cc2c(cc1O)CC[C@@H]1[C@@H]2CC[C@]2(C)[C@@H](O)CC[C@@H]12 [2-methoxyestradiol]
inactive: 1 nM -3.17% | 8.33 nM 0.66% | 100 nM -1.13% | 833.33 nM -1.83% | 10000 nM -4.59%

Cn1c(C#N)ccc1-c1ccc2c(c1)C(C)(C)OC(=S)N2 [tanaproget]
inactive: 1 nM 3.59% | 8.33 nM 4.95% | 100 nM 0.34% | 833.33 nM 3.55% | 10000 nM 1.06%

CC(C)Cc1ccc(C(C)C(=O)O)cc1 (stereo not given) [ibuprofen]
inactive: 1 nM 1.03% | 8.33 nM -0.113% | 100 nM -0.0767% | 833.33 nM 1.1% | 10000 nM -0.35%

C[C@@H](c1nc(-c2ccc(C#N)cc2)cs1)[C@](O)(Cn1cncn1)c1ccc(F)cc1F [ravuconazole]
inactive: 1 nM -0.11% | 8.33 nM -0.67% | 100 nM -0.09% | 833.33 nM -0.86% | 10000 nM 0.29%

CNC(=O)c1ccc2cc([C@@]3(O)CCn4cncc43)ccc2c1 [orteronel]
inactive: 1 nM 3.23% | 8.33 nM 3.01% | 100 nM 4.35% | 833.33 nM 3.1% | 10000 nM 2.53%

CC[C@H](NC(=O)c1c(C)c(-c2ccccc2)nc2ccccc12)c1ccccc1
inactive: 1 nM 1.87% | 8.33 nM 4.53% | 100 nM 5.18% | 833.33 nM 3.05% | 10000 nM -2.21%

N#Cc1c(Oc2ccc(F)c(NC(=O)Cc3cccc(C(F)(F)F)c3)c2)ccc2nc(NC(=O)C3CC3)sc12
inactive: 1 nM 0.58% | 8.33 nM 2.74% | 100 nM 2.56% | 833.33 nM 0.34% | 10000 nM -7.91%

Clc1ccc(CCCOCCCN2CCCCC2)cc1 [pitolisant]
inactive: 1 nM 1.67% | 8.33 nM 1.19% | 100 nM -1.62% | 833.33 nM -2.26% | 10000 nM -0.08%

COC(=O)C1=C(C)NC(C)=C(C(=O)O[C@H]2CCN(Cc3ccccc3)C2)[C@H]1c1cccc([N+](=O)[O-])c1 [barnidipine]
inactive: 1 nM 2.33% | 8.33 nM 1.62% | 100 nM 1.31% | 833.33 nM 3.84% | 10000 nM -0.56%

COc1ccccc1N1CCN(CCCCN2C(=O)c3ccccc3C2=O)CC1
inactive: 1 nM -0.49% | 8.33 nM -1.04% | 100 nM 2.68% | 833.33 nM 1.7% | 10000 nM 4.74%

CCc1cccc2c3c([nH]c12)C(CC)(CC(=O)O)OCC3 (stereo not given) [etodolac]
inactive: 1 nM -3.24% | 8.33 nM -2.14% | 100 nM -2.22% | 833.33 nM -1.67% | 10000 nM -0.69%

O=C1C(CC[S+]([O-])c2ccccc2)C(=O)N(c2ccccc2)N1c1ccccc1 (stereo not given) [sulfinpyrazone]
inactive: 1 nM 1.22% | 8.33 nM 1.51% | 100 nM -0.06% | 833.33 nM 0.46% | 10000 nM 0.32%

CN1C(=O)CC[C@H]1c1cccnc1 [cotinine]
inactive: 1 nM -0.33% | 8.33 nM -1.5% | 100 nM -0.09% | 833.33 nM 0.39% | 10000 nM 0.17%

CC(=O)Nc1ccc(C(=O)O)cc1 [acedoben]
inactive: 1 nM -1.13% | 8.33 nM 3.16% | 100 nM 1.58% | 833.33 nM 0.73% | 10000 nM 3.31%

O=C(O)c1cc(/N=N/c2ccc(S(=O)(=O)Nc3ccccn3)cc2)ccc1O [sulfasalazine]
inactive: 1 nM -0.13% | 8.33 nM -2.23% | 100 nM -0.23% | 833.33 nM -1.38% | 10000 nM 0.47%

O=C(Nc1cnn2ccc(N3CCC[C@@H]3c3cc(F)ccc3F)nc12)N1CC[C@H](O)C1 [larotrectinib]
inactive: 1 nM 1.44% | 8.33 nM 4.14% | 100 nM 3.48% | 833.33 nM -0.49% | 10000 nM 2.41%

Cc1cccc(C)c1NC(=O)C1CCCCN1C (stereo not given) [mepivacaine]
inactive: 1 nM -3.62% | 8.33 nM -1.78% | 100 nM -2.27% | 833.33 nM -0.18% | 10000 nM 0.81%

c1ccc(C2CN3CCSC3=N2)cc1 (stereo not given) [tetramisole]
inactive: 1 nM 0.71% | 8.33 nM 1.55% | 100 nM 0.335% | 833.33 nM 6.51% | 10000 nM 2.84%

c1ccc2c(-c3cnn4cc(-c5ccc(N6CCNCC6)cc5)cnc34)ccnc2c1
inactive: 1 nM 1.9% | 8.33 nM 4.28% | 100 nM 1.29% | 833.33 nM -6.31% | 10000 nM -26.3%

CN1CCc2c(c3ccccc3n2Cc2ccc(C(=O)NO)cc2)C1 [tubastatin-A]
inactive: 1 nM -0.32% | 8.33 nM 0.16% | 100 nM 1.09% | 833.33 nM -1.27% | 10000 nM -6.46%

CN1[C@@H]2CC[C@H]1C[C@@H](OC(=O)c1c[nH]c3ccccc13)C2 [tropisetron]
inactive: 1 nM -1.26% | 8.33 nM -1.1% | 100 nM 1.21% | 833.33 nM 1.27% | 10000 nM -1.17%

CS(=O)(=O)Nc1c(O)ccc2c1CCC[C@H]2C1=NCCN1
inactive: 1 nM 1.13% | 8.33 nM -1.43% | 100 nM -1.29% | 833.33 nM 0.49% | 10000 nM -3.82%

O=[N+]([O-])c1ccc2c(c1)S(=O)(=O)C=C2 [stattic]
inactive: 1 nM -2.62% | 8.33 nM -2.1% | 100 nM -5.02% | 833.33 nM 5.41% | 10000 nM -2.07%

N=C(N)NS(=O)(=O)c1ccc(N)cc1 [sulfaguanidine]
inactive: 1 nM 1.47% | 8.33 nM 1.27% | 100 nM -0.35% | 833.33 nM 0.47% | 10000 nM 1.22%

Nc1ncnc2c1ncn2[C@@H]1O[C@H](CO)[C@@H](O)[C@H]1O [adenosine]
inactive: 1 nM 2.02% | 8.33 nM 3.5% | 100 nM 0.67% | 833.33 nM -1.84% | 10000 nM 1.06%

O=C(Nc1ccc(C(=O)O)c(O)c1)c1ccccc1 [benzoylpas]
inactive: 1 nM 0.82% | 8.33 nM -2.28% | 100 nM 0.45% | 833.33 nM -0.08% | 10000 nM -0.85%

C[C@H]1O[C@@H](O[C@H]2CC[C@@]3(C)[C@H](CC[C@@H]4[C@@H]3C[C@@H](O)[C@]3(C)[C@@H](C5=CC(=O)OC5)CC[C@]43O)C2)C[C@H](O)[C@@H]1O[C@H]1C[C@H](O)[C@H](O[C@H]2C[C@H](O)[C@H](O[C@@H]3O[C@H](CO)[C@@H](O)[C@H](O)[C@H]3O)[C@@H](C)O2)[C@@H](C)O1 [deslanoside]
inactive: 1 nM -1.34% | 8.33 nM -4.74% | 100 nM -14.1% | 833.33 nM -18.9% | 10000 nM -20.6%

COc1ccc2nc(NC(=O)Nc3ccccc3)sc2c1 [frentizole]
inactive: 1 nM -3.36% | 8.33 nM 0.96% | 100 nM -1.31% | 833.33 nM -1.35% | 10000 nM 1.78%

NC(=O)N1c2ccccc2CC(=O)c2ccccc21 [oxcarbazepine]
inactive: 1 nM 0.74% | 8.33 nM 3.71% | 100 nM 4.19% | 833.33 nM -0.85% | 10000 nM 4.57%

O=c1oc2ccccc2c(O)c1Cc1c(O)c2ccccc2oc1=O [dicoumarol]
inactive: 1 nM 0.87% | 8.33 nM 0.88% | 100 nM -0.82% | 833.33 nM 1.35% | 10000 nM 3.32%

COc1cccc2c1C(=O)c1c(O)c3c(c(O)c1C2=O)C[C@@](O)(C(C)=O)C[C@@H]3O[C@H]1C[C@H](N)[C@H](O)[C@H](C)O1 [daunorubicin]
inactive: 1 nM 0.05% | 8.33 nM 0.64% | 100 nM 1.14% | 833.33 nM 4.26% | 10000 nM -16.6%

CC(=O)N(O)C/C=C/c1cccc(Oc2ccccc2)c1
inactive: 1 nM 2.1% | 8.33 nM 2.16% | 100 nM 1.66% | 833.33 nM -0.73% | 10000 nM -2.02%

N=C(N)NCc1cccc(I)c1 [iobenguane]
inactive: 1 nM -1.82% | 8.33 nM -0.29% | 100 nM 1.79% | 833.33 nM 2.26% | 10000 nM 6.21%

CCOC(=O)c1ccc(O)cc1 [ethyl-paraben]
inactive: 1 nM 0.82% | 8.33 nM 3.38% | 100 nM -1.2% | 833.33 nM 0.24% | 10000 nM -1.28%

CCCCCCCCCCCCCCCCOP(=O)([O-])OCC[N+](C)(C)C [miltefosine]
inactive: 1 nM -3.26% | 8.33 nM -0.08% | 100 nM 0.27% | 833.33 nM 0.17% | 10000 nM 3.55%

CC(C)N(CCCCOCC(=O)NS(C)(=O)=O)c1cnc(-c2ccccc2)c(-c2ccccc2)n1 [selexipag]
inactive: 1 nM -0.52% | 8.33 nM -1.02% | 100 nM -0.43% | 833.33 nM -0.43% | 10000 nM -1.53%
